Data on 94 molecules can be found in PubChem BioAssay AID463173 (ICCB-Longwood Screening Facility, Harvard Medical School, 2010).

The whole screen tested about 52,000 compounds, of which about 4,300 (8.3%) were called active. The sample holds actives, similar compounds and a random draw of the others, so the mix is not that of the screen. Rule as the data show it: active = survival mostly below about 52% (no sharp cut-off); inactive = mostly above about 56%.

The test deals with DeltatarO mutant. The test is described as follows: S. aureus survival, RN4220 and DeltatarO strains – OD600, teichoic acid synthesis inhibitors, primary screen (AID 463173). The following applies: S. aureus RN4220 wild type/DeltatarO growth, OD600, 18 h, hits give low values, screened at 18.75 µg/mL (by protocol).
With `COc1ccc2oc(=O)cc(CN3CCN(c4ccccc4OC)CC3)c2c1`, the survival is 77% (inactive).

`COc1ccc(CN(Cc2ccco2)C(=O)COc2ccccc2Cl)cc1`: the survival is 51% (inactive).

Turning to `Cc1cc(C)c2c(CC(=O)Nc3ccc(S(=O)(=O)N4CCCCC4)cc3)coc2c1`, the survival was 76% (inactive).

As for `Cc1ccc2c(c1)N(C(=O)c1ccc(F)cc1)C(C)(C)CC2(C)c1ccccc1` (centres undefined), the survival was 24% (active).

On to `O=C(Cn1c(=O)c2ccccc2n(CC(=O)Nc2ccc(F)cc2F)c1=O)NCCc1ccccc1`, for which the survival is 81% (inactive).

With `COc1cccc(N2CC(NC(=O)COc3ccc4ccccc4c3)CC2=O)c1` (centres undefined), the survival is 107% (inactive).

As for `CN(C)c1ccc(C(CNC(=O)c2c(F)cccc2Cl)N2CCOCC2)cc1` (centres undefined), the survival was 25% (active).

As to `Cc1oc(-c2cccc(Cl)c2)nc1CSCC(=O)O`, the survival was 75% (inactive).

On to `CCOCCCn1c(SCC(=O)OCC)nc2c(sc3ccccc32)c1=O`, for which the survival was 124% (inactive).

Regarding `O=S(=O)(NCC(c1cccs1)S(=O)(=O)c1ccccc1)c1ccc(F)c(C(F)(F)F)c1` (centres undefined), the survival is 92% (inactive).

In the case of `COc1ccc(CCCc2nnc(SCC(=O)Nc3cc(F)ccc3C)o2)cc1`, the survival is 64% (inactive).

For the molecule `COc1ccc(N(C)C(=O)Cn2cc(S(=O)(=O)N3CCN(c4ccccc4F)CC3)c3ccccc3c2=O)c(OC)c1`, the survival was 97% (inactive).

Turning to `Cc1ccccc1CNC(=O)C(=O)NCC(c1ccco1)S(=O)(=O)c1cccs1` (centres undefined), the survival was 70% (inactive).

Turning to `CCCCC1CCC(C(=O)N2CC(=O)Nc3ccc(Br)cc3C2c2ccc(F)cc2)CC1` (centres undefined), the survival was 55% (inactive).

As for `COc1ccc(-c2nc(SCC(=O)NC(C)CCc3ccccc3)n[nH]2)cc1` (centres undefined), the survival was 17% (active).

Take `COc1ccc(C(=O)Nc2nnc(SCc3cc(=O)n4cccc(C)c4n3)s2)cc1`: the survival was 72% (inactive).

Take `Cc1cccc(N(CC(=O)NCCSCc2ccccc2)S(=O)(=O)c2ccccc2)c1C`: the survival is 57% (inactive).

Regarding `Cn1cc(-c2cc3n(n2)CCC(=O)N3CCCC(=O)NCc2ccccc2)c2ccccc21`, the survival is 92% (inactive).

With `Cc1cc(C)nc(SCCC(=O)N(C)C)n1`, the survival is 84% (inactive).

In the case of `Cc1ccc(-c2nn3c(=O)cc(CN4CCN(C(=O)c5ccc(C(C)(C)C)cc5)CC4)nc3s2)cc1`, the survival is 67% (inactive).

As for `Cc1coc2c(C)c3oc(=O)c(CCC(=O)NCCc4ccccc4F)c(C)c3cc12`, the survival was 57% (inactive).

On to `COc1ccc(CC(=O)NCc2ccc3c(c2)CCN3C(C)=O)cc1`, for which the survival is 96% (inactive).

For `Cc1ccc(NC(=O)CSc2nc(C)c(Cc3ccccc3)c(=O)[nH]2)cc1C`, the survival was 84% (inactive).

Turning to `CCS(=O)(=O)c1ncc(N(Cc2ccccc2)Cc2ccco2)c(C(=O)Nc2cccc(Cl)c2C)n1`, the survival was 60% (inactive).

As for `Cc1cc(C)c2c(=O)cc(C(=O)Nc3ccccc3Cl)oc2c1`, the survival was 62% (inactive).

Regarding `CCc1ccc(CNC(=O)CCCn2ccc3cc(S(=O)(=O)N4CCCC4)ccc32)cc1`, the survival is 91% (inactive).

Turning to `CCC(=O)Nc1nnc(S(=O)(=O)N2c3ccccc3CC2C)s1` (centres undefined), the survival is 92% (inactive).

As to `Cc1cc(-n2c(C)nc3ccccc3c2=O)ccc1NC(=O)c1ccccc1[N+](=O)[O-]`, the survival was 69% (inactive).

As for `O=C(NCc1ccco1)c1ccc2c(c1)N(Cc1ccc(Cl)cc1)C(=O)c1ccccc1S2`, the survival was 71% (inactive).

Turning to `Cc1ccc(-c2cc(NC(=O)COc3c(C)cc(C)cc3C)on2)cc1`, the survival is 67% (inactive).

Regarding `O=S(=O)(c1ccc(Br)cc1)c1nc(-c2cccs2)oc1SCc1ccccc1F`, the survival was 66% (inactive).

On to `Cc1ccc(-c2cc(C(F)(F)F)n3nc(-c4cccc(Br)c4)cc3n2)cc1`, for which the survival was 46% (active).

Turning to `Cc1ccc(-c2ccc(=O)n(CC(=O)Nc3ccc(C)cc3Cl)n2)cc1`, the survival is 50% (inactive).

As to `Cc1cc(F)ccc1NC(=O)CCS(=O)(=O)c1ccc2c(c1)CC(C)N2C(=O)C1CC1` (centres undefined), the survival is 81% (inactive).

With `COc1ccc(CNC(=O)CCc2c(C)nc3cc(-c4ccc(OC)cc4OC)nn3c2C)cc1`, the survival was 121% (inactive).

In the case of `CCN(CC)CC(=O)Nc1ccc(-c2ccc(NC(=O)CN(CC)CC)cc2)cc1`, the survival is 113% (inactive).

Consider `COc1ccc(CNC(=O)CCC2N=C3c4ccccc4N=C(SCc4cccc(F)c4)N3C2=O)cc1` (centres undefined), for which the survival was 117% (inactive).

With `O=S(=O)(NCc1ccc(F)cc1)c1ccc2[nH]c3c(c2c1)CCCCC3`, the survival is 61% (inactive).

In the case of `Cc1ccccc1-n1c(=O)c2c3c(sc2n2cnnc12)CCCC3`, the survival was 72% (inactive).

On to `O=C(NCc1ccccc1)C(=O)NCC(c1ccc2c(c1)OCO2)N1CCOCC1` (centres undefined), for which the survival is 92% (inactive).

For `CC(=O)Nc1ccc(Nc2nc3ccc(Cl)cc3n3cnnc23)cc1`, the survival is 99% (inactive).

In the case of `COc1ccccc1NC(=O)c1cc2c(-c3ccccc3)nn(-c3ccccc3)c2s1`, the survival is 89% (inactive).

As to `CC1CCN(C(=O)CSc2nc(-c3ccc(F)cc3)cc(C(F)(F)F)n2)CC1`, the survival is 37% (active).

For `CCOc1ccc(-n2c(=O)c3c4c(sc3n(CC(=O)NC(C)CC)c2=O)CCCCC4)cc1` (centres undefined), the survival is 98% (inactive).

For the molecule `CCCC(=O)Oc1ccc2ccc(=O)oc2c1`, the survival is 89% (inactive).

Consider `COc1ccc(-n2ncc3c(NCCCOC(C)C)ncnc32)cc1`, for which the survival is 0% (active).

Turning to `CCC(CC)C(=O)Nc1cccc(-c2nc3cccnc3s2)c1`, the survival is 80% (inactive).

Regarding `COc1cccc2sc(NC(=O)c3ccc4c(c3)OCCO4)nc12`, the survival was 88% (inactive).

`CN(Cc1ccccc1)c1ccc(-c2nc(-c3ccccn3)no2)cc1[N+](=O)[O-]`: the survival is 34% (active).

For the molecule `COc1ccc(Br)cc1CNC(=O)CCSCc1ccc(C)cc1`, the survival is 81% (inactive).

Take `Cc1ccc(C(=O)Nc2ccc3oc(-c4cccnc4)nc3c2)cc1`: the survival was 83% (inactive).

For the molecule `COc1ccccc1C(=O)Nc1c(C(=O)N2CCN(c3ccc(F)cc3)CC2)oc2ccccc12`, the survival was 0% (active).

As for `COc1ccc(CCNC(=O)CCn2c(=O)c3ccccc3n(Cc3ccccc3C)c2=O)cc1OC`, the survival was 86% (inactive).

`COc1ccc2c(Sc3ccc(C)cc3)c(C(=O)NC(C)C)[nH]c2c1`: the survival is 86% (inactive).

With `CCc1ccc(NC(=O)Cn2nnc(C(=O)NCCc3ccccc3)c2N)cc1`, the survival was 99% (inactive).

Turning to `COc1ccc(-c2c3c(=O)n(C)c(=O)n(C)c3c3n2-c2ccccc2NC3c2ccccc2OC)cc1` (centres undefined), the survival was 74% (inactive).

Consider `COC(=O)c1ccccc1NC(=O)C1=C(C)C(=O)OC12CCCCCC2`, for which the survival is 84% (inactive).

In the case of `COc1ccc(NC(=O)CSc2nnc(-c3nonc3NC(C)=O)n2C)cc1Cl`, the survival is 55% (inactive).

As to `CC(=O)Nc1nonc1-c1nnc(SCc2ccccc2C)n1C`, the survival is 42% (active).

Regarding `COc1ccc(CCC(=O)NCCc2csc(-c3ccc(C(F)(F)F)cc3)n2)cc1`, the survival is 73% (inactive).

Regarding `CCc1ccc(CNC(=O)Cn2c(-c3cccs3)cc3cc(F)ccc32)cc1`, the survival is 119% (inactive).

On to `Cc1ccc2oc(C(=O)Nc3c(C(=O)Nc4cccc(Cl)c4)oc4ccccc34)cc(=O)c2c1`, for which the survival was 67% (inactive).

For the molecule `CCn1c(=O)c2cc(C(=O)NCc3cc(OC)ccc3OC)sc2c2ccccc21`, the survival is 54% (active).

Regarding `CCOCCOC(=O)c1ccc(NC(=O)/C=C/c2ccc(OC)c(OC)c2)cc1`, the survival is 137% (inactive).

`Cc1cc(C)c2c(=O)c3c(oc2c1)C(=O)N(Cc1ccco1)C3c1ccc(F)cc1` (centres undefined): the survival was 53% (inactive).

For `Cc1cc(C)c(NC(=O)CN(c2ccccc2)S(=O)(=O)N(C)C)c(C)c1`, the survival was 66% (inactive).

Regarding `COc1ccc(N2CCN(C(=O)c3cccn3-c3nnc(N4CCCC4)s3)CC2)cc1`, the survival is 101% (inactive).

For `O=C(NCCCN1CCN(c2ccccc2F)CC1)c1nnc(Cc2ccc(Cl)cc2Cl)o1`, the survival is 80% (inactive).

On to `Cc1cccc(C)c1OCCn1c(C2CC(=O)N(c3cccc(Cl)c3)C2)nc2ccccc21` (centres undefined), for which the survival was 57% (inactive).

On to `O=C(CSc1nnc(-c2ccc(Cl)cc2)o1)Nc1ccc(F)cc1`, for which the survival was 69% (inactive).

Consider `CCOC(=O)c1c(-c2ccccc2)csc1NC(=O)c1cc(-c2ccc(C)c(F)c2)on1`, for which the survival is 52% (active).

In the case of `CCOc1ccc(N2CC(NC(=O)c3ccc(Cl)cc3)CC2=O)cc1` (centres undefined), the survival is 73% (inactive).

As to `COc1ccccc1N1CCN(C(=O)c2cc(-c3ccc(C)c(F)c3)on2)CC1`, the survival was 66% (inactive).

In the case of `Cc1cc(C)cc(NC(=O)Cc2noc3ccccc23)c1`, the survival was 54% (active).

With `Cc1cccc(N2CCN(C(=O)C3CCN(S(=O)(=O)c4c(C)noc4C)CC3)CC2C)c1` (centres undefined), the survival is 100% (inactive).

Regarding `Cc1ccc(Cl)cc1N1CCN(C(=O)C(C)n2ncn3cccc3c2=O)CC1` (centres undefined), the survival was 66% (inactive).

As to `CCOC(=O)CCn1nc(C)c2c(C)n(-c3ccccc3)nc2c1=O`, the survival was 87% (inactive).

With `O=C(CCn1c(=O)c2cccn2c2cccnc21)N1CCN(c2ccc(Cl)cc2)CC1`, the survival is 53% (inactive).

In the case of `CCN(Cc1ccc(OC)cc1)c1ccc(-c2nc(-c3ccncc3)no2)cc1[N+](=O)[O-]`, the survival was 41% (active).

Take `CCc1cccc(C)c1NC(=O)C1CCN(S(=O)(=O)c2cc(Br)cc3c2N(C(C)=O)CC3)CC1`: the survival was 59% (inactive).

With `CCOc1ccc(C2C(=O)N(C3CCCCCC3)CC(=O)N2Cc2ccc(F)cc2)cc1OC` (centres undefined), the survival was 117% (inactive).

For the molecule `O=C(O)CCc1ccc(-c2ccc(Cl)cc2)n1-c1cccc(C(F)(F)F)c1`, the survival was 23% (active).

On to `CCOc1ccc(OCC)c(NC(=O)c2ccc(-c3ccccc3)s2)c1`, for which the survival was 27% (active).

Regarding `Cc1ccc2nc(N(CCCN(C)C)C(=O)c3ccc(Br)s3)sc2c1`, the survival was 77% (inactive).

Take `COC(=O)c1c(SC)nc2ccccc2c1OCc1ccc(Cl)cc1`: the survival was 92% (inactive).

Regarding `CCOc1cccc(C(=O)Nc2ccc3oc(-c4ccncc4)nc3c2)c1`, the survival was 70% (inactive).

For the molecule `CC1Cc2cc(C(=O)NC3CCCCC3)ccc2O1` (centres undefined), the survival is 71% (inactive).

As to `CCN1CCN(CCCNC(=O)c2cc3c(s2)-c2ccccc2OC3)CC1`, the survival is 88% (inactive).

With `CC(C(=O)Nc1ccccc1C(F)(F)F)n1nc(-c2ccccc2)c2c(c1=O)CCCC2` (centres undefined), the survival is 30% (active).

As to `Cc1ccc(Cn2cc(C(=O)c3ccc(C)cc3)c(=O)c3ccc(C)nc32)cc1`, the survival was 24% (active).

With `Cc1cccc(CNS(=O)(=O)c2ccc(-c3cnc(C4CC4)o3)cc2)c1`, the survival was 52% (active).

As for `O=C(Nc1ccccc1F)c1oc2ccccc2c1NC(=O)c1c(F)cccc1F`, the survival is 26% (active).

For the molecule `Cc1ccccc1C(=O)N1CCC(C(=O)Nc2ccc(F)cc2F)CC1`, the survival is 67% (inactive).

Regarding `CCOc1ccc(Cc2nc(C)c(CC(N)=O)c(=O)[nH]2)cc1`, the survival was 71% (inactive).
